Assay results as given in PubChem BioAssay (NCATS).
Where “and” joins values, the source holds several entries; their conditions need not be identical. Identical values can stand only once. Inconclusive results are not listed. Calls of active or inactive are those of the source. Unless noted, calls come from the whole dose curve; as a rule, active = well fitted curve in the direction sought with a large enough effect; inconclusive = small, poorly fitted or top-dose-only effect, or another doubt; inactive = no such curve, though single readings can be large; an effect the other way counts as inactive or inconclusive.

What was measured:
[1] = target: Glucocorticoid receptor (Homo sapiens) (UniProt P04150); test: GR-EFC Redistribution (AID 451; calls by dose curve; note: potency is the fitted concentration of half-maximal effect); conditions: CHO-K1 GR-EFC translocation, beta-gal luminescence, 2 h
Outline: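 CHO-K1 cells expressing nuclear EA and GR-ED fragments of b-gal; compounds titrated up to 46 uM final, 2 h at 37 C. GR nuclear translocation read as complemented b-gal luminescence after 1 h RT detection.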

[2] = target: Mitogen-activated protein kinase 10 (Mus musculus) (UniProt Q61831); test: JNK3 AlphaScreen Assay (AID 530; active = well fitted curve in either direction with a large enough effect, not every such curve was filed as active;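 note: kinase came from lysate of stimulated human HepG2 cells; signal reports phosphorylation of biotinylated GST-cJun 1-79 at Ser73 with 10 µM ATP; % is set by controls: 0 for no effect and ±100 for the full control effect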)
Outline: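 Activity was read by AlphaScreen after JNK3-containing HepG2 lysate (cytokine pre-activated) phosphorylated biotinylated GST-cJun with 10 uM ATP at room temperature. Phospho-Ser73 cJun antibody with Protein-A acceptor beads provided detection.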

[3] = target: 3',5'-cyclic-AMP phosphodiesterase 4B (Homo sapiens) (UniProt Q07343); test: qHTS Assay for Inhibitors of PDE-IV (AID 607; active = well fitted activation curve with a large enough effect in the main read-out, with a control signal flat, not every such curve was filed as active; note: % of control where 0% means no effect)
Outline: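 Cell-based read-out of cAMP via a modified cyclic nucleotide-gated channel and membrane potential dye (535/590 nm) in HEK293 cells expressing PDE4 endogenously. Compounds tested up to 22.9 uM final; 100 uM RO 20-1724 reference.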

[4] = target: Cytochrome P450 2C19 (Homo sapiens) (UniProt P33261); test: qHTS Assay for Inhibitors and Substrates of Cytochrome P450 2C19 (AID 899); note: nearly all actives have a fitted effect of over 60% in size; note: potency is the fitted concentration of half-maximal effect
Outline: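 Luminescent read-out of luciferin formed from Luciferin-H EGE (10uM, equal to KM). Enzyme 5nM in 50mM KPO4; compound added, 10 min at 37C, then NADPH regenerating system for 60 min at 37C. Full inhibition defined by 57uM ketoconazole.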

[5] = qHTS Assay for Lipid Storage Modulators (AID 1519; calls by dose curve); conditions: Drosophila S3 cells, BODIPY lipid droplet/cell ratio, laser cytometry, cells loaded with oleic acid; for activity change, negative = inhibition: at 57.5 µM (top of the series)
Outline: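 Cells seeded at 5,000 per well were treated with compounds over a concentration series and loaded with oleic acid (400 uM, as added). Lipid droplet fluorescence (488 nm excitation, 500-530 nm channel) was read by laser-scanning cytometry and normalized to 20 uM Triacsin C.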

[6] = target: Ubiquitin carboxyl-terminal hydrolase 1 (Homo sapiens) (UniProt O94782); test: Inhibitors of USP1/UAF1: Pilot qHTS (AID 504865);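 note: rhodamine fluorescence freed from ubiquitin-rhodamine substrate followed over time; top concentration of the series differs between compounds; % is set by controls: 0 for no effect and ±100 for the full control effect; nearly all actives have a fitted effect of over 35% in size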
Outline: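 Enzyme-free wells gave the negative control, while test wells held 1nM USP1/UAF1 preincubated with compound for 15 min at room temperature. Ub-Rho at 150nM final started the reaction, and fluorescence at 480/540 nm was recorded kinetically.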

[7] = target: DNA dC->dU-editing enzyme APOBEC-3G (Homo sapiens) (UniProt Q9HC16); test: qHTS for inhibitors of Vif-A3G interactions: Validation (AID 588379); note: 0% is about no effect
Outline: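 Yellow fluorescence (Ex 488, Em 500-530) of Vif-coexpressing HeLa A3G-eYFP cells, scanned by Acumen cytometer, reports blocked A3G degradation. Cells plated at 700/well overnight at 37 deg C before compound addition, then a further overnight compound incubation at 37 deg C.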

[8] = tested on: Zika virus NS2B-NS3 protease; test: Primary screen GU AMC qHTS for Zika virus inhibitors (AID 1347154);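 note: 0% = no-inhibitor control and -100% = no-enzyme control; nearly all actives have a fitted effect of over 70% in size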
Outline: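 Unlinked Zika NS2B hydrophilic domain–NS3 protease complex at 25 nM in 10 mM Tris-HCl pH 8.0, 0.01% Tween 20, with an AMC peptide substrate. Fluorescence change (340/450 nm) over 15 min at room temperature, normalized to controls, fitted to 4-parameter Hill.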

[9] = target: Glucocorticoid receptor (Homo sapiens) (UniProt P04150); test: GR-GFP Redistribution (AID 450;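 active = compounds whose dose series gives a full or clear partial fitted curve of increased nuclear translocation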; note: potency is the fitted concentration of half-maximal effect); conditions: U2OS GR-GFP nuclear translocation, laser cytometry, 2 h
[10] = AP1 Signaling Pathway (AID 357; active = well fitted curve in either direction with a large enough effect, not every such curve was filed as active;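 note: ME-180 reporter cells stimulated with EGF at its EC50 level; % is set by controls: 0 for no effect and ±100 for the full control effect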); conditions: ME-180 AP-1-bla reporter, EGF-induced, beta-lactamase ratio, 5 h; at 38 µM (top of the series)
Outline: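 A ratiometric CCF4 readout (405 nm excitation; 460 and 530 nm emission) quantified AP-1-driven beta-lactamase in ME-180 cells after 5 h with compound and EC50 EGF; AC50 values were derived for activators and inhibitors.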

[11] = target: Cytochrome P450 1A2 (Homo sapiens) (UniProt P05177); test: p450-cyp1a2 (AID 410; calls by dose curve; note: potency is the fitted concentration of half-maximal effect;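 for activity change, negative = inhibition: -100% = full effect of reference inhibitor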)
Outline: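 O-Demethylation of luciferin 6' methyl ether by human CYP1A2 is monitored as luciferase luminescence. Substrate sits at Km (100uM); enzyme is 20nM. Values are scaled to 57 uM furafylline as maximal inhibition.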

[12] = Stat Signaling Pathway (AID 446; active = well fitted curve in either direction with a large enough effect, not every such curve was filed as active;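 note: ME-180 cervical cancer cells given 40 pM IL-6 alongside compound; SIE-controlled beta-lactamase reporter measured as 460/530 nm FRET emission ratio; % is set by controls: 0 for no effect and ±100 for the full control effect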); conditions: ME-180 SIE beta-lactamase reporter, IL-6 stimulated, 5 h
Outline: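 FRET read-out (405 nm excitation, 460/530 nm emission) of a beta-lactamase reporter under a STAT-inducible element in ME-180 cervical carcinoma cells. Cells with compound receive 40 pM IL-6 for 5 h. Values are normalised to AC90 stimulation and AC90 JAK-inhibitor controls.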

[13] = target: Guanine nucleotide-binding protein G(i) subunit alpha-1 (Homo sapiens) (UniProt P63096); test: qHTS Assay for Inhibitors of RGS12 GoLoco Motif Activity (Green Fluorophore) (AID 879);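 note: 0% = labeled peptide with Gαi1 and full inhibition = labeled peptide alone without protein; negative values mean loss of peptide binding seen as reduced polarization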
Outline: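 A drop in FITC polarization marked displacement of the FITC-tagged RGS12 GoLoco peptide (10 nM) from Gαi1 (50 nM). Compounds were incubated 10 min at room temperature in Tris pH 7.5 buffer containing 150 mM NaCl, 0.1 mM GDP and 0.05% NP40; unlabeled peptide titration served as control.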

[14] = target: Cytochrome P450 3A4 (Homo sapiens) (UniProt P08684); test: qHTS Assay for Inhibitors and Substrates of Cytochrome P450 3A4 (AID 884); note: potency is the fitted concentration of half-maximal effect; nearly all actives have a fitted effect of over 50% in size
Outline: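 Luminescent readout of luciferin produced by CYP3A4 (20 nM) dealkylation of Luciferin-PPXE, 25 uM (its KM). NADPH-driven reaction ran 60 min at RT after 10 min compound preincubation; data scaled to 57 uM ketoconazole as 100% inhibition.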

[15] = target: Cytochrome P450 3A4 (Homo sapiens) (UniProt P08684); test: qHTS Assay for Activators of Cytochrome P450 3A4 (AID 885); note: nearly all actives have a fitted effect of over 65% in size
Outline: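 Luminescent readout of luciferin formed from 25 uM Luciferin-PPXE (KM level) by 20 nM CYP3A4 in 200 mM KPO4, with 60 min NADPH-driven reaction at room temperature after 10 min compound exposure. Ketoconazole (57 uM) defined 100% inhibition.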

[16] = target: Cytochrome P450 2D6 (Homo sapiens) (UniProt P10635); test: qHTS Assay for Inhibitors and Substrates of Cytochrome P450 2D6 (AID 891); note: potency is the fitted concentration of half-maximal effect; nearly all actives have a fitted effect of over 60% in size
Outline: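 Luminescent read-out of luciferin formed by 5 nM human CYP2D6 demethylating 30 uM Luciferin-ME EGE (Km level) over 60 min at room temperature after NADPH regeneration addition. Data normalized to full inhibition by 1.43 uM quinidine.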

[17] = qHTS Assay for Identification of Small Molecule Antagonists for NFkB Signaling Pathway (AID 895; active = well fitted inhibition curve with a large enough effect in the signal ratio, with a control signal flat, not every such curve was filed as active; the % refers to the signal ratio; note: % is set by controls: 0 for no effect and ±100 for the full control effect)
Outline: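 ME-180 NFkB-bla cells (beta-lactamase under NFkB response element), plated overnight, treated with compound then 10 pM TNF alpha (about EC50) for 5 hrs at 37 C. LiveBLAzer FRET read at 460/530 nm emission, 405 nm excitation.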

[18] = target: Muscarinic acetylcholine receptor M1 (Rattus norvegicus) (UniProt P08482); test: qHTS Assay for Antagonists of Acetylcholine Muscarinic M1 Receptor: Kinetic Measurement of Intracellular Calcium Response (AID 943); note: potency is the fitted concentration of half-maximal effect; nearly all actives have a fitted effect of over 75% in size
Outline: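 Antagonism is measured as inhibition of the carbachol-evoked calcium rise in CHO cells transfected with rat M1. Cells are dye-loaded, exposed to compound for 10 min, then stimulated with 100 nM carbachol (EC80).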

[19] = target: Muscarinic acetylcholine receptor M1 (Rattus norvegicus) (UniProt P08482); test: qHTS Assay for Antagonists of Acetylcholine Muscarinic M1 Receptor: Measurement of IP-One Response (AID 944); note: potency is the fitted concentration of half-maximal effect; nearly all actives have a fitted effect of over 75% in size
Outline: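 Antagonist mode with rat M1 receptor transfected into CHO cells. Compound is added first for 10 min, carbachol at its EC80 follows for 30 min, and lysis reagents then allow TR-FRET detection of accumulated IP1.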

[20] = target: Pyruvate kinase (Leishmania mexicana) (UniProt Q27686); test: qHTS Validation Assay for Inhibitors of Leishmania Mexicana Pyruvate Kinase (AID 945);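 note: 0% = DMSO only neutral control wells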
Outline: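 Luminescent ATP detection (PKLight) after a 1 h room-temperature reaction of 0.2 nM LmPYK E451W mutant with 0.5 mM PEP and 0.1 mM ADP at pH 7.2. Activity is normalized to DMSO-only control wells.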

[21] = target: Pyruvate kinase PKM (Homo sapiens) (UniProt P14618); test: qHTS Assay for Activators of Human Muscle Pyruvate Kinase (AID 954; active = well fitted curve in the direction sought with a large enough effect, not every such curve was filed as active;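 note: 0% = uninhibited enzyme and -100% = no enzyme or full thiadiazolimine inhibition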)
Outline: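 ATP production by PKM2 detected via luciferase luminescence after 1 h room-temperature reaction (0.1 nM enzyme, PEP at Km 0.5 mM, ADP 0.1 mM, pH 7.2 imidazole buffer). Inhibition scaled to no-enzyme control; activation referenced to 0.3 nM enzyme wells.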

[22] = target: Alpha-galactosidase A (Homo sapiens) (UniProt P06280); test: Counterscreen for Glucocerebrosidase Inhibitors: qHTS Assay for Human alpha-Galactosidase at pH 4.5 (AID 992); note: 0% is about no effect
Outline: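 Fluorogenic 1536-well qHTS at pH 4.5 (citrate, Tween-20): 2 nM enzyme, 80 uM 4-MU-alpha-galactoside, 20 min room temperature, NaOH/glycine stop. Titration 0.7 nM to 77 uM, data normalized to no-enzyme and full-activity controls, Hill-fitted AC50.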

[23] = target: alpha-glucosidase (Oryza sativa, rice) (UniProt Q653V4); test: Counterscreen for Glucocerebrosidase Inhibitors: qHTS Assay for Rice alpha-Glucosidase at pH 5.0 (AID 997);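 note: 0% = full activity with enzyme and -100% = basal without enzyme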
Outline: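 Endpoint fluorogenic assay at pH 5.0: compounds (0.7 nM to 77 uM) titrated against 4 nM rice enzyme and 400 uM 4-MU-alpha-glucoside for 20 min at room temperature; NaOH/glycine stop, read ex 365/em 440 nm, Hill-fitted AC50.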

[24] = NFAT Signaling Pathway (AID 444; active = well fitted curve in either direction with a large enough effect, not every such curve was filed as active); conditions: Jurkat NFAT-bla M1, carbachol, beta-lactamase ratio, 5 h
Outline: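 Jurkat cells with NFAT-driven β-lactamase reporter and co-expressed M1 receptor, stimulated with carbachol (final 1 uM, ~EC50), compound titration, 5 h at 37 °C. CCF4 loaded 1 h at RT; 460/530 nm ratio gave %activity and AC50.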

[25] = target: Cytochrome P450 2C9 (Homo sapiens) (UniProt P11712); test: qHTS Assay for Inhibitors and Substrates of Cytochrome P450 2C9 (AID 883); note: % is set by controls: 0 for no effect and ±100 for the full control effect; nearly all actives have a fitted effect of over 60% in size
Outline: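 10nM CYP2C9 + 100uM Luciferin-H (=KM), 25mM KPO4; cpd 10 min 37C; NADPH regen, 60 min 37C; stop/detect with P450 Glo-Buffer 20 min; luminescence. Norm. to 57uM sulphaphenazole as full inhibition.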

[26] = qHTS Assay for Identification of Small Molecule Agonists for Thrombopoietin (TPO) Signaling Pathway (AID 917); note: % is set by controls: 0 for no effect and ±100 for the full control effect
Outline: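 Human TPO receptor–transfected Ba/F3 cells (murine, IL-3-dependent) in IL-3-deficient medium; compounds plus TPO at EC50, 26 pM final; 24 hrs, 37 C; GpIIb-luciferase luminescence after 10 min RT detection.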

[27] = measured here: cell count channel max response
[28] = measured here: lipid channel max response

Chain of Glucocorticoid receptor (Homo sapiens) (P04150 whole entry, looked up, the tested form may be a part): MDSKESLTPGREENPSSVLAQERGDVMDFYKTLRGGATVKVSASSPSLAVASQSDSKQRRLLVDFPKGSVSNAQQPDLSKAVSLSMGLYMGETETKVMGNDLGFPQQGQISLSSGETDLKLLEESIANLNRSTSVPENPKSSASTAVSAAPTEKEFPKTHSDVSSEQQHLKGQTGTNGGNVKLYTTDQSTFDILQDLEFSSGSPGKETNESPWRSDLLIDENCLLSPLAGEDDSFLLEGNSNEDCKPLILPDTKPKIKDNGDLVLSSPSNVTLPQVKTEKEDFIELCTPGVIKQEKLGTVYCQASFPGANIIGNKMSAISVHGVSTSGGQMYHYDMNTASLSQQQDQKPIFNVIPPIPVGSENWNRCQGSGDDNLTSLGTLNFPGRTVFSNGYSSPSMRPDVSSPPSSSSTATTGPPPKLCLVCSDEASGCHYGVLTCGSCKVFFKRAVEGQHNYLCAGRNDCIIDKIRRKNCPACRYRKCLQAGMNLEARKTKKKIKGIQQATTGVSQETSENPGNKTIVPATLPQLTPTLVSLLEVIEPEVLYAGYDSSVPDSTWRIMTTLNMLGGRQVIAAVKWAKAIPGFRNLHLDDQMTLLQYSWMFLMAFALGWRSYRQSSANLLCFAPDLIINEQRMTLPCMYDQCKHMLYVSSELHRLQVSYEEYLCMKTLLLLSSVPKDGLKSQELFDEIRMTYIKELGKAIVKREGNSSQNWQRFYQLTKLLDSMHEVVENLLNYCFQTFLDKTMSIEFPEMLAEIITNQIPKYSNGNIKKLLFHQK
Chain of Cytochrome P450 3A4 (Homo sapiens) (P08684 whole entry, looked up): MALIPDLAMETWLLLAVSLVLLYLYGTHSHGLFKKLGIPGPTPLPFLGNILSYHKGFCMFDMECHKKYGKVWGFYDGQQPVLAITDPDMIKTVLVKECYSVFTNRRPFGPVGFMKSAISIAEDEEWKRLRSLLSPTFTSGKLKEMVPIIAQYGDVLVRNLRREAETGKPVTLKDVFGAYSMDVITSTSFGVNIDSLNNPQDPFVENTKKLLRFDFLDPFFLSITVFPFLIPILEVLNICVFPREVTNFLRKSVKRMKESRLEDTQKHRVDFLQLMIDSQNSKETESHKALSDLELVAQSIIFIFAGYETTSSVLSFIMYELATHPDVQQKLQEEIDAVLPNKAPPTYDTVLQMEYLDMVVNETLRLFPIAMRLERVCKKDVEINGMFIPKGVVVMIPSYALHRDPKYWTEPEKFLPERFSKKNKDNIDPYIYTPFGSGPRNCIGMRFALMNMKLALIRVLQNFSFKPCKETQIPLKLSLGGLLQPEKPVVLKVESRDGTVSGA
Chain of Cytochrome P450 2C19 (Homo sapiens) (P33261 whole entry, looked up): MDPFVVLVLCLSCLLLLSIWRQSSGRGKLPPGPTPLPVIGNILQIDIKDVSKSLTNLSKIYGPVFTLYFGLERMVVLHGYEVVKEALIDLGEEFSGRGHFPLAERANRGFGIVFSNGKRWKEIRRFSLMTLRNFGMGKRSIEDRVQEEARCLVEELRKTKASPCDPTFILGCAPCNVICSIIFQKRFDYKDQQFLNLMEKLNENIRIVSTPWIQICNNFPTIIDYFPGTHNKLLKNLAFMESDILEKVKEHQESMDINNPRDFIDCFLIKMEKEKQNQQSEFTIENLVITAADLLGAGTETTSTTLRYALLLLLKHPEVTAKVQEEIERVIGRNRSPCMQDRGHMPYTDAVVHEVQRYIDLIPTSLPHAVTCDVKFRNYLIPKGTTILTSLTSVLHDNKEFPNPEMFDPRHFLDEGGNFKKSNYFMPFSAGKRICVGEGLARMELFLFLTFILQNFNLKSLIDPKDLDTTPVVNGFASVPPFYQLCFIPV
Chain of Cytochrome P450 1A2 (Homo sapiens) (P05177 whole entry, looked up): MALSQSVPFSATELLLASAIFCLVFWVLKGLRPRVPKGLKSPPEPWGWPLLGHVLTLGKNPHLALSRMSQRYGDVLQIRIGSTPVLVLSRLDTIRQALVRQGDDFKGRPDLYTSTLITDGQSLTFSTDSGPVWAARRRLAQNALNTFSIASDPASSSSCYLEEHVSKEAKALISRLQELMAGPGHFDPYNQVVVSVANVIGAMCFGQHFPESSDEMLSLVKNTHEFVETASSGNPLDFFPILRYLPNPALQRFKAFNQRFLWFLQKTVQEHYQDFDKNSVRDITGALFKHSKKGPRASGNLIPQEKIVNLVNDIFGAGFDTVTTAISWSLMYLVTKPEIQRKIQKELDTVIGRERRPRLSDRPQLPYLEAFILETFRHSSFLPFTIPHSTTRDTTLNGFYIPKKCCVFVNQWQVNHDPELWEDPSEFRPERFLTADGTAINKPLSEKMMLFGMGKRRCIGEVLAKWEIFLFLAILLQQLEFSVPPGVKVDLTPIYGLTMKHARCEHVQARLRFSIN
Chain of Cytochrome P450 2D6 (Homo sapiens) (P10635 whole entry, looked up): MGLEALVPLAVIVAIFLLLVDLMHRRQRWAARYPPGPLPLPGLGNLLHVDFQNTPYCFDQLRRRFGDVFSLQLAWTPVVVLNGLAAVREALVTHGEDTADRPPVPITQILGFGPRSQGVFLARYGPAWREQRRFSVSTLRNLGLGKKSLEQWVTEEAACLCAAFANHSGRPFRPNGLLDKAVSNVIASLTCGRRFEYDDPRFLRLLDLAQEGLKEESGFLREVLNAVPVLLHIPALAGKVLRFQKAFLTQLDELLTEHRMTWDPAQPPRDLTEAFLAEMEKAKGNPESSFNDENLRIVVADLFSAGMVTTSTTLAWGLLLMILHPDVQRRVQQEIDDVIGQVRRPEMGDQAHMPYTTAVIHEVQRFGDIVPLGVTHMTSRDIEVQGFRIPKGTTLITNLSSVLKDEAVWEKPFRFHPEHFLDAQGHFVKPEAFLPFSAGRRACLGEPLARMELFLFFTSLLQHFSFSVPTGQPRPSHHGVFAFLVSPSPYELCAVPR
Chain of DNA dC->dU-editing enzyme APOBEC-3G (Homo sapiens) (Q9HC16 whole entry, looked up): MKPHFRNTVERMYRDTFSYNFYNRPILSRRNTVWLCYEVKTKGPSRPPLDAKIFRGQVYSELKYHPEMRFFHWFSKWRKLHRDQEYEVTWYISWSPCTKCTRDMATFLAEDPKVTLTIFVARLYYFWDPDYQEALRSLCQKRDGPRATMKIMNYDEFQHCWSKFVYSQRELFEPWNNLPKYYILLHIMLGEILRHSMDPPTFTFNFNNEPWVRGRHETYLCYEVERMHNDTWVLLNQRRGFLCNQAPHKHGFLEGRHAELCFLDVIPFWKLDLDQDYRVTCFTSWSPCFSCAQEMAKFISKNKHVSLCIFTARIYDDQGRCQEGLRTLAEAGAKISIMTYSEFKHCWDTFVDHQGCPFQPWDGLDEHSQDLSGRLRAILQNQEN
Chain of 3',5'-cyclic-AMP phosphodiesterase 4B (Homo sapiens) (Q07343 whole entry, looked up): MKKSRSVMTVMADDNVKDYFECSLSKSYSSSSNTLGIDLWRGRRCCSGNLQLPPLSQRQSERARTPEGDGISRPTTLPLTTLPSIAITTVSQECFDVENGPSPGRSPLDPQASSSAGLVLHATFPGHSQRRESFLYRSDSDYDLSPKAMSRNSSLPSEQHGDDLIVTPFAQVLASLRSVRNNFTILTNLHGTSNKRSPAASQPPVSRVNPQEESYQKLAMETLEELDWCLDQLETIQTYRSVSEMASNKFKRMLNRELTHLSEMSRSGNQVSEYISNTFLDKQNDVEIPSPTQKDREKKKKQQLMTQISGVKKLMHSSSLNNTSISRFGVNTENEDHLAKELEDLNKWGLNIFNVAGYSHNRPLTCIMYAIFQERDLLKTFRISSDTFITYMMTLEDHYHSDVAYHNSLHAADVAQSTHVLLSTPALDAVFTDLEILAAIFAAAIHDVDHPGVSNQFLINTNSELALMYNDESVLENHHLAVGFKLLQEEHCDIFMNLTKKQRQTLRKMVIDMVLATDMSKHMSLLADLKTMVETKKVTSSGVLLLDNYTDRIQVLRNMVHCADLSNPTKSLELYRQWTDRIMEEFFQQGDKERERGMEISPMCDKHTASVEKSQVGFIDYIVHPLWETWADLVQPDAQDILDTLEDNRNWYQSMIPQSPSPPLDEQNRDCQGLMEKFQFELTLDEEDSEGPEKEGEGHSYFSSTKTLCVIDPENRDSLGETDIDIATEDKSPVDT
Chain of Alpha-galactosidase A (Homo sapiens) (P06280 whole entry, looked up): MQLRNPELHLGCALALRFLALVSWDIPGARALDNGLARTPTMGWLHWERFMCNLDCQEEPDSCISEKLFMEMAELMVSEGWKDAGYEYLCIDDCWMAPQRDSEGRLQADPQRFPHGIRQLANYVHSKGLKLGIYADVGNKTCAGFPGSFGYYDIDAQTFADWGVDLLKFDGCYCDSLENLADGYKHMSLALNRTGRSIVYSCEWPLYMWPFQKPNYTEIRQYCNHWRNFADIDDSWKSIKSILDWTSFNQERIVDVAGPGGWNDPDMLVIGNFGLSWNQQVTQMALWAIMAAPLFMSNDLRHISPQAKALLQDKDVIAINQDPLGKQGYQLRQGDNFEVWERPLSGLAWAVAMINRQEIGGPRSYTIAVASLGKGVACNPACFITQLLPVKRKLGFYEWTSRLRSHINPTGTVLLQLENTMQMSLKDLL
Chain of Pyruvate kinase PKM (Homo sapiens) (P14618 whole entry, looked up): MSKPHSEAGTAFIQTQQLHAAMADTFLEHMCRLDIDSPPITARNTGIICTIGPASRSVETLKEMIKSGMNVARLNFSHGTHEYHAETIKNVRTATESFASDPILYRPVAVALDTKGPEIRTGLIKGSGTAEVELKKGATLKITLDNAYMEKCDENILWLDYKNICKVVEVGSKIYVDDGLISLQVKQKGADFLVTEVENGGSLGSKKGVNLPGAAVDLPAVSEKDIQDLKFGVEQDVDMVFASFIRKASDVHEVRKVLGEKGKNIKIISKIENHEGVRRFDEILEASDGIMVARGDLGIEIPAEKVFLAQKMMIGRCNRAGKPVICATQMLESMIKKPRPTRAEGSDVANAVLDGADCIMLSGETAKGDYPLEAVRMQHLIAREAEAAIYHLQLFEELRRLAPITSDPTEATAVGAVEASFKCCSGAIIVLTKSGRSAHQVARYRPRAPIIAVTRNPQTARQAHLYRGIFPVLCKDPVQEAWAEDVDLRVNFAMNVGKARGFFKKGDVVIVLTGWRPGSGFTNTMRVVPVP

NC(N)=Nc1ccc(Cl)cc1
inactive: Potency [1] > 46 µM | Potency [2] | Potency [3] | Potency [4] | activity change, negative = inhibition [5] -3.61% | Potency [6] | Potency [7] | Potency [8]
-0.36%: max response [5, 27]
-4.97%: max response [5, 28]

CCNCCCNCCCCNCCCNCC
18.1%: max response [5, 28]
15.1%: max response [5, 27]
inactive: Potency [9] > 46 µM | Potency [1] > 46 µM | activity change, negative = inhibition [5] 2.21% | Potency [6] | Potency [7] | Potency [8]

COc1cccc(OC)c1OCCNC[C@@H]1COc2ccccc2O1
inactive: activity change, negative = inhibition [10] -5.1% | activity, negative = inhibition ([12]; at 38 µM (top of the series)) 9.55% | Potency [9] > 46 µM | Potency [1] > 46 µM | Potency [2] | outcome [13] | Potency [15] | Potency [17] | Potency [20] | outcome [21] | outcome [22] | outcome [23] | Potency [7] | Potency [8]
active: Potency [11] 12.6 µM and 25.1 µM | Potency [14] 2 µM and 2.51 µM | Potency [16] 251 nM | Potency [4] 0.794 µM | Potency [18] 10 µM | Potency [19] 17.8 µM

CNC(=O)Oc1ccc2c(c1)[C@@]1(C)CCN(C)[C@@H]1N2C
inactive: Potency [11] | activity change, negative = inhibition ([24]; at 17.2 µM (top of the series)) -2.84% | activity change, negative = inhibition ([24]; at 38 µM (top of the series)) -3.73% | activity, negative = inhibition ([12]; at 17.2 µM (top of the series)) 5.27% | activity, negative = inhibition ([12]; at 38 µM (top of the series)) -23.2% | Potency [2] | Potency [3] | outcome [13] | Potency [25] | Potency [17] | Potency [4] | Potency [26] | Potency [20] | outcome [21] | outcome [22] | outcome [23] | Potency [7] | Potency [8]
active: Potency [16] 1.26 µM and 79.4 nM and 251 nM
